Shown are actives, neighbours in structure and some others; about 9.9% of the full set was active somewhere.
IL-1B inflam inh: inflammasome signaling inhibition, IL-1 beta readout; 4.7% of 360,000 active; activity change, % at 57.5 µM; THP-1 LPS/ATP IL-1B secretion, AlphaLISA, 16 h; hits give low values; in the data active means activity change below about -50%; inconclusive means mostly about -30% to -49%
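Secreted IL-1B measured by AlphaLISA bead assay after 16 h compound exposure of THP-1 cells; compounds (final up to 57.5 uM) added 1 h before LPS (250 ng/mL) and ATP (1.25 mM) stimulation; lower signal means less secretion.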
KB-3-1 cytotox: KB-3-1 parental cell cytotoxicity | KB-3-1 viability, CellTiter-Glo ATP luminescence, 72 h | Potency, µM (highest dose often 46.1 µM), hits mostly cytotoxic | 1.4% of 400,000 active; further: nearly all actives have a fitted effect of over 60% in size
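Viability of parental KB-3-1 cells, measured by CellTiter-Glo luminescence, followed a 72 h incubation at 37 °C with pinned compounds in phenol-red-free DMEM containing 10% FBS.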
SW480 rereplic: DNA re-replication induction in SW480 cells; SW480 DNA re-replication, Hoechst DNA content imaging, 48 h; Potency, µM (series often up to 46.1 µM), most hits filed as activators; 1.8% of 340,000 active; AID 624297; further: nearly all actives have a fitted effect of over 55% in size
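First, 250 cells per well were seeded. Next, compound or vehicle (23 nL) was pinned in, plates sat 48 hr at 37 C. Finally Hoechst was added for 40 min before fluorescence scanning.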
MCF10A rerep: DNA re-replication induction in MCF 10a cells | MCF 10A DNA re-replication, Hoechst nuclear intensity, 48 h | Potency, µM (top dose mostly 46.1 µM), usual class: activators | 2.9% of 350,000 active; further: nearly all actives have a fitted effect of over 50% in size
KB-V1 cytotox: kills drug-selected multidrug resistant KB-V1 cells; Potency, µM (top dose mostly 46.1 µM), usual class: cytotoxic; 3.4% of 400,000 active; KB-V1 MDR cells viability, CellTiter-Glo, 72 h; further: nearly all actives have a fitted effect of over 60% in size
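Drug-selected KB-V1 cells, grown in DMEM lacking phenol red with 10% FBS, receive compound titrations; after three days at 37 degrees C, surviving cell ATP is quantified by CellTiter-Glo luminescence and responses normalized and curve-fitted.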
Each line names hits and unclear results; the compound was inactive in the other large screens. Unless noted, the call rests on the fitted dose curve; in most records, active means well fitted curve in the direction sought with a large enough effect; inconclusive means small, poorly fitted or top-dose-only effect, or another doubt; inactive means no such curve, though single readings can be large; an effect the other way counts as inactive or inconclusive.

CC(=O)Nc1ccc(-c2csc(Nc3ccc(S(N)(=O)=O)cc3)n2)cc1	none
Cc1cc(C(=O)CCl)c(C)n1CCc1ccc(F)cc1	IL-1B inflam inh -58.2, KB-3-1 cytotox inconclusive, MCF10A rerep inconclusive, KB-V1 cytotox inconclusive
COc1ccc([N+](=O)[O-])cc1NC(=O)CCSCCc1ccccn1	none
COc1ccc(-c2nc3c(c(=O)n(C)c(=O)n3C)n2CC2CC(c3ccccc3)=NO2)cc1OC (centres undefined)	KB-V1 cytotox 5.8µM
CCNC(=O)COc1ccc(/C=C2\COc3ccccc3C2=O)cc1OC	IL-1B inflam inh -102.2, SW480 rereplic inconclusive, MCF10A rerep inconclusive
O=S(=O)(c1cc(F)ccc1F)N1CCN(c2ccccn2)CC1	SW480 rereplic inconclusive
Clc1ccc2nc(-c3ccc4c(c3)OCO4)cn2c1	KB-3-1 cytotox inconclusive, SW480 rereplic 23µM, MCF10A rerep inconclusive, KB-V1 cytotox inconclusive
CCN(CC)S(=O)(=O)c1cccc(C(=O)Nc2cc(C)on2)c1	none
Cc1ccc(C)c(Cn2cnc3ccccc3c2=O)c1	none (no result: IL-1B inflam inh, SW480 rereplic, MCF10A rerep)
COc1cccc(CNCCc2c[nH]c3ccccc23)c1OCc1ccc(F)cc1	IL-1B inflam inh -62, KB-3-1 cytotox inconclusive, SW480 rereplic inconclusive, MCF10A rerep inconclusive, KB-V1 cytotox 16µM
CCCn1c(CC)nc([N+](=O)[O-])c1S(=O)(=O)c1ccccc1	IL-1B inflam inh -104, KB-3-1 cytotox inconclusive, SW480 rereplic inconclusive, MCF10A rerep 3.7µM
CC1(c2ccc3ccccc3c2)NC(=O)N(CC(=O)N2CCCC(C(F)(F)F)C2)C1=O (centres undefined)	none
Cc1ccc(S(=O)(=O)c2ccc([N+](=O)[O-])cn2)cc1	IL-1B inflam inh -105.3, KB-3-1 cytotox 6.51µM, MCF10A rerep inconclusive, KB-V1 cytotox 9.2µM
Cc1c(Cl)cccc1NC(=O)CCS(=O)(=O)c1ccc(Br)s1	none (no result: IL-1B inflam inh, SW480 rereplic, MCF10A rerep)
OC1CCCCC1	none
Cc1ccc(CNC(=O)CC2(CC3=NS(=O)(=O)c4ccccc4N3)CCCC2)cc1	none
COc1ccc(/C=C/C(=O)c2ccc(NC(=O)c3cccs3)cc2)cc1OC	IL-1B inflam inh -65.8, SW480 rereplic inconclusive, MCF10A rerep 9.2µM, KB-V1 cytotox 20.6µM
COc1ccccc1C1c2[nH]c3ccccc3c2C[C@H]2C(=O)N(C3CCN(Cc4ccccc4)CC3)CC(=O)N12 (some centres undefined)	KB-3-1 cytotox inconclusive, SW480 rereplic inconclusive
O=c1[nH]c2cc3c(cc2cc1CN(Cc1ccccc1)Cc1nnnn1Cc1ccco1)OCCO3	IL-1B inflam inh -59, SW480 rereplic inconclusive, KB-V1 cytotox 23µM
COc1ccccc1-c1nn2c(C(F)(F)F)nnc2s1	KB-3-1 cytotox inconclusive, KB-V1 cytotox 7.3µM
Cc1cc(C(N)=O)c2ccccc2n1	MCF10A rerep inconclusive
COCCCN1C(=O)C(CC(=O)NCCN2CCOCC2)CC(C(=O)N2CCOCC2)=C1C (centres undefined)	none (no result: SW480 rereplic, MCF10A rerep)
COc1ccc(C2=CC(c3sccc3C)n3nnnc3N2)cc1 (centres undefined)	MCF10A rerep inconclusive
CCCCc1c(-c2ccc(OC)c(OC)c2)ncn1CCc1ccccc1OC	IL-1B inflam inh -51, KB-3-1 cytotox inconclusive, KB-V1 cytotox 9.2µM (no result: SW480 rereplic, MCF10A rerep)
Cc1nc2ccc(Cl)cc2c(-c2ccccc2Cl)c1CC(=O)O	MCF10A rerep inconclusive
O=C1CC(Sc2ncccn2)C(=O)N1c1ccccc1C(F)(F)F (centres undefined)	IL-1B inflam inh -80
O=C(C[n+]1ccc(C(=O)NCc2ccccc2)cc1)c1ccc(Cl)cc1	none (no result: KB-3-1 cytotox, KB-V1 cytotox)
C/C(=N/NC(=O)c1ccco1)c1cccc(NC(=O)c2ccc(C)o2)c1	none
O=S(=O)(c1ccccc1)c1cnn(-c2ccccc2)c1-c1ccc(Cl)cc1	KB-3-1 cytotox inconclusive, KB-V1 cytotox 15µM
COC(=O)c1ccc(CNC(=O)COC(=O)/C=C/c2ccc(O)c(OC)c2)cc1	IL-1B inflam inh -68
CCOc1ccc(C2/C(=C(\O)c3cccc(OC)c3)C(=O)C(=O)N2c2ccccn2)cc1OC (centres undefined)	KB-V1 cytotox inconclusive
CCc1nc(SCC(=O)Nc2ccccc2C)n[nH]1	SW480 rereplic inconclusive
CN(CC(=O)NCc1ccc(F)cc1)CC(=O)Nc1ccc(Cl)c(C(F)(F)F)c1	IL-1B inflam inh -69.1, KB-3-1 cytotox inconclusive, MCF10A rerep inconclusive
COCCCNC(=O)/C(C#N)=c1\s/c(=C\c2ccccc2OC(F)F)c(=O)n1CCCOC	none
Cc1ccc(NC(=O)C2=C(C(=O)O)CCCC2)cc1F	none
COc1ccccc1-c1nnc2sc(COc3ccc(F)cc3)nn12	IL-1B inflam inh -67
Cc1cc(C)cc(N2C(=O)CSC23C(=O)N(CC(=O)NC2CCCCC2)c2ccccc23)c1 (centres undefined)	KB-3-1 cytotox inconclusive (no result: IL-1B inflam inh, SW480 rereplic, MCF10A rerep)
Cc1ccc(CN(Cc2ccccn2)C(=O)Nc2ccc(C)c(C)c2)cc1	IL-1B inflam inh -58, SW480 rereplic inconclusive
O=C(CSc1nc(=O)n2ccccc2n1)N1CCN(c2ccccc2)CC1	SW480 rereplic inconclusive
O=C(O)c1ccccc1C(=O)NCCc1c(C(=O)O)[nH]c2ccc(F)cc12	none
O=S(=O)(/C(=C\c1ccc(C(F)(F)F)cc1)c1nc2ccccc2[nH]1)c1ccccc1	IL-1B inflam inh -96, KB-3-1 cytotox 2.6µM, SW480 rereplic 2.3µM, MCF10A rerep inconclusive, KB-V1 cytotox inconclusive
c1ccc(CCCNCCCn2cnc3c(OCc4ccccc4)ncnc32)cc1	IL-1B inflam inh -85.7, MCF10A rerep inconclusive
Cc1nn(-c2nc3ccccc3n2Cc2ccccc2)c2c1C(=O)CC(C)(C)C2	KB-3-1 cytotox inconclusive, KB-V1 cytotox 21µM
O=C(NCc1ccc2c(c1)OCO2)c1ccc(C2SCC(=O)N2Cc2ccco2)cc1 (centres undefined)	KB-V1 cytotox 21µM
NS(=O)(=O)c1cccc(NC(=O)c2cc3ccccc3o2)c1	SW480 rereplic 18µM
OC[C@H]1O[C@@H](O[C@@H]2[C@@H](CO)O[C@@](O)(CO)[C@H]2O)[C@H](O)[C@@H](O)[C@H]1O	none
CC(=O)Nc1ccc(-c2csc(Nc3cc(C)ccn3)n2)cc1	IL-1B inflam inh -103.6, KB-3-1 cytotox inconclusive, KB-V1 cytotox inconclusive
Cc1ccccc1C(=O)N1CCN(S(=O)(=O)c2ccccc2)CC1	none (no result: KB-3-1 cytotox, KB-V1 cytotox)
